The text below walks through data of PubChem BioAssay AID624138 (Broad Institute, 2012).

The campaign covered roughly 17,000 compounds. About 35 (0.2%) were called active.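 The calls were made as follows: active = compounds whose four printed spots each show fluorescence over background unusually high for their array block, chance value under 7%; inactive = the rest.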 For the sample, actives were picked, then their nearest neighbours and some compounds at random.

This assay deals with Signal transducer and activator of transcription 3 (Homo sapiens) (UniProt P40763). The assay is described as follows: small molecules binding His-tagged STAT3 – biochemical, small molecule microarray, single point, set 2, primary screen (AID 624138). The settings on record: anti-His fluorescence.
Signal transducer and activator of transcription 3 (Homo sapiens), sequence (P40763 whole entry, looked up): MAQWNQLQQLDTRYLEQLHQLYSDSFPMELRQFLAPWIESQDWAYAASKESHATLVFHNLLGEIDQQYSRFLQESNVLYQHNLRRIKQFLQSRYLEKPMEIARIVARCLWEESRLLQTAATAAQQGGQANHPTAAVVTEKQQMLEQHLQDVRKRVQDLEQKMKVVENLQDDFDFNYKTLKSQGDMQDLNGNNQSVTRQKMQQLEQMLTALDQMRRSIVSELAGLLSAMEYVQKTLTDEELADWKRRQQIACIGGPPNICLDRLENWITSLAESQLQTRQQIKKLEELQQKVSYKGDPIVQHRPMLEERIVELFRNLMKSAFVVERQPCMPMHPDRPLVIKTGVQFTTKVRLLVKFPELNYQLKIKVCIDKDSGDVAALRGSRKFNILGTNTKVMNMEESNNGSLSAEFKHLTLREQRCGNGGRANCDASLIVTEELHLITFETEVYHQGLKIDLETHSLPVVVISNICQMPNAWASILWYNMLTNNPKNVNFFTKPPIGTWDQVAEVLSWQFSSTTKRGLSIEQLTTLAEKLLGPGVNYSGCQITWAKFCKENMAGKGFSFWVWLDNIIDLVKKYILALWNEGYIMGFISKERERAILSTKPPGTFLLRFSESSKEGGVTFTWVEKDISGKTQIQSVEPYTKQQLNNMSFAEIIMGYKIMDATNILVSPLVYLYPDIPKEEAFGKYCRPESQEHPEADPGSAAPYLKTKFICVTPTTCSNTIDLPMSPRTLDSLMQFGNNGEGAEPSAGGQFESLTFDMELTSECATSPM
On to `c1cncc(CNCCc2c[nH]c3ccccc23)c1`, for which the compound was called active.
As for `Cc1ccc(OC(=O)N(C)C[C@@H]2OCc3cnnn3CCCC(=O)N([C@H](C)CO)C[C@@H]2C)cc1`, the compound was classed as inactive.
For `CC(=O)c1c(O)c(C)c(O)c(Cc2c(O)c3c(c(C(=O)/C=C/c4ccccc4)c2O)OC(C)(C)C=C3)c1O` the value was “inactive”; for `C[C@H]1CCC/C=C/C2C[C@H](O)C[C@H]2[C@H](O)/C=C\C(=O)O1` (stereo not given in full), “inactive”.
For `COc1ccc2[nH]cc(CCNCc3ccc(Br)cc3)c2c1` the value was “inactive”.
